In PubChem BioAssay AID587 (National Center for Advancing Translational Sciences (NCATS), 2007):
Hit rate of the full screen: of about 59,000 compounds, about 35 (0.06%) were called active. Another 19% or so got no clear call; they are omitted. This is one part of a sample in which actives are shown more often than they occur. Rule as the data show it: active = max dye-equivalent concentration above about 10 nM; inconclusive = between about 1.1 nM and that limit; inactive = weaker than that.

Test: qHTS Assay for Spectroscopic Profiling in Texas Red Spectral Region
Settings: Compound fluorescence, Texas Red channel, 547/618 nm
Text: NIH Molecular Libraries Screening Centers Network [MLSCN] NIH Chemical Genomics Center [NCGC] […] Occasionally, the artifactual effect may originate from the compound#s own spectral or other biophysical properties which generally tend to track its assay concentration. Pre-screening/profiling the library with respect to the compounds# spectral properties should help one exclude false positives early on. While the most informative fluorescent profiling data set is obtained by performing a full excitation and emission scan of each well by using a monochromator-based plate reader, such an approach is practical only on a very limited scale as scanning each well requires long time. An alternative approach, applied here, is to perform plate reader scans using selected excitation and emission wavelength pairs to generate a multidimensional relational database that correlates compound concentration and the respective relative fluorescence intensity at a given wavelength set. A standard curve of Texas Red (TR) present on each plate as six-point concentration series, was used to compute a normalized fluorescence response, termed dye-equivalent concentration, for each compound at each concentration.
NCGC Assay Protocol Summary: Buffer: 100 mM Tris buffer, pH 8.0 Dye standard plate: The wells in columns 1 through 4 of a Kalypsys polypropylene 1536-well compound plate were filled with standard solutions of fluorophore corresponding to the spectral region of interest. Solutions of TR were placed in the following wells: U1, V1: 3 mM, U2, V2: 300 uM, U3, V3: 30 uM, U4, V4: zero (DMSO), W1, X1: 3 uM, W2, X2: 900 nM, W3, X3: 300 nM, W4, X4: zero (DMSO). Assay Steps: Six uL of buffer were dispensed to 1536-well Greiner black plates. Compounds and dye standards (23 nL) were transferred via Kalypsys PinTool. The plates were incubated for 15 min at room temperature, and then read on ViewLux (Perkin-Elmer) High-throughput CCD imager using 547 nm and 618 nm excitation and emission filter set. Keywords: NIH Roadmap, MLSCN, MLI, MLSMR, qHTS, NCGC, Texas Red, Fluorescent Profiling.

Max dye-equivalent concentration, inactive:
CN(C)c1ncc2nc(-c3ccc(F)cc3)c(=O)n(Cc3ccc(F)cc3)c2n1, C=C(C)CSc1nc(N)c2c3c(sc2n1)CCC3, COCCn1c(=O)c(-c2cc(F)cc(F)c2)nc2cncnc21, O=c1c(-c2ccc(F)cc2)nc2cnc(N3CCOCC3)nc2n1-c1ccccc1, CN1CCN(S(=O)(=O)c2ccc(NC(=O)C3CCCO3)cc2)CC1 (stereo unspecified), O=c1c(-c2ccc(F)c(F)c2)nc2cncnc2n1-c1ccccc1, CC(C)NC(=O)N1CC[C@@]2(CCCN(C(=O)c3ccco3)C2)C1, CN1CCN(c2ncc3nc(-c4ccc(Cl)cc4)c(=O)n(-c4ccccc4)c3n2)CC1, COc1ccc(C(=O)n2nc(-c3ccc(C)cc3)nc2N)cc1OC, CCC(c1nnnn1C1CCCC1)N1CCN(C(=O)c2ccco2)CC1 (stereo unspecified), CCOC(=O)CCc1c(C)c(C#N)c2[nH]c3ccccc3n2c1=O, CC[C@]1(C)CC(=O)NC1=O, Cc1cc(NC(=O)Cn2nc(C(F)(F)F)c3c2CCCC3)no1, COCCn1c(=O)c(-c2cccs2)nc2cnc(N3CCN(C)CC3)nc21, COc1ccc2[nH]c(=O)c(CN(CC3CCCO3)C(=O)Nc3ccccc3)cc2c1 (stereo unspecified), Cc1oc(-c2cccc(Cl)c2)[n+]([O-])c1C, Cc1ccc(C(=O)Nc2nnc(-c3cccs3)s2)cc1C, COCCNC(=O)C(c1ccc(C)o1)N(Cc1cccs1)C(=O)c1snc(C(N)=O)c1N (stereo unspecified), O=C(NCCCCO)C(F)(F)C(F)(F)C(F)(F)C(=O)NCCCCO, Fc1cnc(N2CCOCC2)nc1NCc1ccccc1, COCCNC(=S)c1ccc(OC)cc1, Cn1c(=S)c2[nH]c(SCCCc3ccccc3)nc2n(C)c1=O, CCOCCOC(=O)C1=C(C)N(C)C(=O)NC1c1ccccc1F (stereo unspecified), CS(=O)(=O)N(CC(=O)NCc1ccco1)c1ccc2c(c1)OCO2, COc1ccc(-c2nc3cnc(N(C)C)nc3n(Cc3cccs3)c2=O)cc1, O=C(CN1CCN(c2ccccn2)CC1)NCc1cccs1, CCN(CC(=O)NC(C)C)C(=O)CCNC(=O)c1ccc(Cl)cc1, CC[C@H](c1ccccc1)c1cc(C(C)(C)C)cc(C(C)(C)C)c1O, CCNc1ncc2ncc(=O)n(Cc3cccc(OC)c3)c2n1, COc1cccc(Cn2c(=O)c(CCc3ccccc3)nc3cnc(N(C)C)nc32)c1, Cc1cc(C)nc(SCc2nnc(SCC(=O)Nc3ncc(C)s3)n2Cc2ccco2)n1, COc1ccc(Cl)cc1NC(=O)c1oc(C)nc1C, CCOc1ccccc1/C=c1\sc2nc(-c3ccco3)nn2c1=O, CCc1ccccc1N(CC(=O)N1CCN(c2ccccc2F)CC1)S(C)(=O)=O, COc1ccc(OC)c(C(=O)CSc2nnc(-c3cccs3)o2)c1, Cc1nc2cnc(Nc3ccccc3)nc2n(Cc2ccc(F)cc2)c1=O, N#CCCn1c(=O)c(-c2cc(F)cc(F)c2)nc2cnc(Oc3ccccc3)nc21, CC(CCc1ccccc1)NC(=O)c1ccc(Br)o1 (stereo unspecified), O=C1CSC(c2cccc(F)c2)N1c1ccccc1F (stereo unspecified), O=c1[nH][nH]c(=O)c2cc(N3CCCC3)ccc12, CCOC(=O)C1CCCCN1Cc1ccc(OC)c(OC)c1OC (stereo unspecified), CCc1c(C)sc(NC(=O)c2ccc(Br)o2)c1C(=O)OC, O=C(NCC1CCCO1)C(C(=O)c1ccccc1)n1cc(Cl)ccc1=O (stereo unspecified), O=C(Cn1nnc(-c2ccccc2)n1)NCc1ccccc1, COC(=O)c1ccccc1NC(=O)CSc1ccccn1, CCC[C@H]1C(=O)N2C(N(C)C)=Nc3ccc(C)cc3N2C1=O, COc1ccc(-c2nc3cnc(OC)nc3n(Cc3ccc(F)cc3)c2=O)cc1, Cc1nn2c3ccccc3nc2n(C)c1=O, O=C(COc1ccc2c3c(c(=O)oc2c1)CCC3)NC1CCCCC1, CCOc1ccc(CCNC(=O)C2CCN(c3ccc(N4CCOCC4)nn3)CC2)cc1OCC, CC1Cn2c(nnc2-c2cccs2)S1 (stereo unspecified), COc1ccc(-n2c(=O)c(C)nc3cnc(N4CCOCC4)nc32)cc1, O=C(c1cnccn1)N1CCC[C@@]2(CCN(Cc3ccncc3)C2)C1, CC(C)(C)n1nc2c(c1NC(=O)c1ccc(S(=O)(=O)N3CCCC3)cc1)CS(=O)C2 (stereo unspecified), COc1ccc(CCn2c(-c3ccco3)nc3nc4ccccc4nc32)cc1OC, COc1ccc(-n2c(SCC(=O)NCc3cccs3)nnc2-c2ccoc2C)cc1, CO[C@@H]1/C=C\O[C@]2(C)Oc3c(C)c(O)c4c(O)c(c(CN(C)C)c(O)c4c3C2=O)NC(=O)/C(C)=C\C=C[C@@H](C)[C@@H](O)[C@H](C)[C@@H](O)[C@H](C)[C@H](OC(C)=O)[C@@H]1C, CC(C)(C)c1ccc(C(=O)NCCC(=O)NCc2ccco2)cc1, COC(=O)[C@@H]1[C@H]2C[C@H]3c4[nH]c5cc(OC)ccc5c4CCN3C[C@@H]2C[C@@H](OC(=O)c2cc(OC)c(OC)c(OC)c2)[C@@H]1OC, CCCCCNC(=O)Cc1ccc(OC)cc1, CN(c1ccc(C(=O)NCCC2=CCCCC2)cc1)S(C)(=O)=O, COCCn1c(=O)c(-c2cc(F)cc(F)c2)nc2cnc(N3CCNCC3)nc21, COc1ccc2oc(=O)c(C(=O)N3CCN(c4ccccc4F)CC3)cc2c1, COc1ccc2nc(NC3=NCN(CC4CCCO4)CN3)nc(C)c2c1 (stereo unspecified), CC(C)OC(=O)C(C#N)c1nc2ccccc2nc1N1CCN(Cc2ccc3c(c2)OCO3)CC1 (stereo unspecified), Cc1cnc(NC(=O)CSc2nnc(-c3ccc(Cl)cc3Cl)n2N)s1, CC1(C)S[C@@H]2[C@@H](NC(=O)[C@@H](N)c3ccccc3)C(=O)N2[C@H]1C(=O)O, CCOC(=O)C1CCN(C(=O)Cn2cc(C#N)c3ccccc32)CC1, CC(C(=O)N1CCOCC1)N1c2cccc3cccc(c23)S1(=O)=O (stereo unspecified), COCCn1c(=O)c(CCc2ccccc2)nc2cncnc21, Cc1cnc(CNc2cc(-c3c(C)noc3C)ncn2)cn1, CC(C)(C)c1csc(NC2=NS(=O)(=O)c3ccccc32)n1, CCc1ccc2oc(=O)cc(CN3CCCCC3C)c2c1 (stereo unspecified), CN(C)c1cc(N)c2ccccc2n1 (tested in a mixture with another compound), CN(Cc1ccco1)c1ncncc1-c1ccoc1, Cn1c(=O)c(-c2ccccc2)nc2cnc(N3CCNCC3)nc21, CCCS(=O)(=O)C(=C1Nc2ccccc2N1)S(=O)(=O)CCC, O=C(Nc1ccccc1F)c1cc(S(=O)(=O)N2CCCCC2)cs1, Cn1c(=O)c2c(n(Cc3ccccc3)c1=O)NC(=O)C2CC(=O)N1CCc2ccccc2C1 (stereo unspecified), CC(C)c1nc(N2CCOCC2)c(C#N)c2c1COC(C)(C)C2, CC(C)[C@H](NC(=O)Nc1ccc(S(N)(=O)=O)cc1)C(=O)O, CSc1ncccc1C(=O)OCC(=O)N1CCOCC1, CN(C)c1ccc(-c2nc(NCCN3CCOCC3)c3ccccc3n2)cc1, CCCOC(=O)C1=C(C)NC2=C(C(=O)C(C(=O)OC)C(C)C2)C1c1ccc(N(C)C)cc1 (stereo unspecified), CC(C)c1ccc(NC(=O)NC2CCCCC2)cc1, CCNc1nc(NCC)nc(N(C)n2cnnc2)n1, O=C1NC(=O)[C@@](Cc2ccccc2)(c2cccnc2)N1, Cc1cc(C)c(C#N)c(SCc2ccccc2C(=O)O)n1, Cc1nn(-c2ccccc2)c2sc(C(=O)N(Cc3ccco3)C(C)C(=O)NC(C)(C)C)cc12 (stereo unspecified), COCCn1c(=O)c(-c2ccc(OC)cc2)nc2cnc(Oc3cccc(Cl)c3)nc21, COc1ccc(C)cc1NC(=O)CSc1nc(SC)ns1, COc1ccc(N2CCN(C(=O)CSc3nnc4ncccn34)CC2)cc1, CC(=O)O[C@]1(C(C)=O)CC[C@@H]2[C@@H]3C=C(C)C4=CC(=O)CC[C@@]4(C)[C@H]3CC[C@]21C, COc1ccc(N2CCN(Cc3cc(=O)oc4ccc5ccccc5c34)CC2)cc1, CN1CCN2c3ccccc3Cc3ccccc3[C@@H]2C1, CCOCC(=O)Nc1cc(OC)c(Cl)cc1OC, O=C(O)CCC(=O)N(Cc1ccco1)c1nc(-c2ccccc2)cs1, O=C(NCc1ccco1)c1cnn2c(C(F)(F)F)cc(-c3ccco3)nc12, COc1ccccc1NC(=O)CSc1nc2sc(C)c(C)c2c(=O)n1Cc1ccco1, O=S(=O)(c1ccccc1)N1CCC2(CC1)CN(Cc1nccs1)C2, COc1ncc2nc(-c3ccc(Cl)cc3)c(=O)n(C)c2n1, CCc1ccccc1NC(=O)CSc1nnc([C@@H](NC(=O)OC(C)(C)C)C(C)C)o1, COc1ccc(C(C(O)C(=O)c2c[nH]c3ccccc23)N2CCN(c3ccccc3)CC2)cc1 (stereo unspecified), Cc1cc(C(F)(F)F)n2ncc(-c3ccccc3)c2n1, COc1ccccc1CNc1ncnc2ccc(-c3ccc4c(c3)OCO4)cc12, CC(C)c1nc2oc3c(N4CCN(C)CC4)ncnc3c2c2c1CCC2
